Data as given in PubChem BioAssay AID686979 (National Center for Advancing Translational Sciences (NCATS), 2013).
Several values for one entry are separate records, joined by “and”; a condition that tells them apart may be missing. Equal entries are not always repeated. The whole screen tested about 420,000 compounds, of which about 50,000 (12%) were called active. Where a call stands in place of a potency, no number is given. Roughly 26% stayed inconclusive and do not appear here. The call rests on the fitted dose curve; in most records, active means well fitted inhibition curve with a large enough effect; inconclusive means small, poorly fitted or top-dose-only effect; inactive means flat fitted curve, though single readings scatter. The full list was thinned out, with actives kept by preference.

test: qHTS for Inhibitors of human tyrosyl-DNA phosphodiesterase 1 (TDP1): qHTS in cells in presence of CPT; settings: chicken DT40 Tdp1-/-;hTDP1 cells + 20 nM CPT, ATP luminescence, 48 h; series mostly up to 46.2 µM; further: nearly all actives have a fitted effect of over 55% in size
Summary of the method: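 Chicken DT40 Tdp1-/- cells stably complemented with human TDP1 were seeded at 400 cells/well in medium containing 20 nM camptothecin, exposed to pin-transferred compounds, and grown at 37 °C for at least 48 hr. Viability was read as ATP luminescence.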
Potency means the concentration at half of the fitted maximal effect.

SMILES | Potency
CCN(CC)S(=O)(=O)c1ccc(NC(=O)c2cnc(C)cn2)cc1 | inactive
CCOC(=O)c1c(C)[nH]c(C2=NNC(=NC(C)COC)SC2)c1C (configuration not stated) | 20.6 µM (active)
CCn1c(O)c2ccc(C(=O)N=NC(=O)c3cccnc3)cc2c1O | inactive
O=C1CC[C@H](O)CCN1[C@H](CSc1ccc(Br)cc1)Cc1ccccc1 | 11.2 µM (active) and 14.6 µM (active)
O=C(C1CC(=O)N(C2CCCC2)C1)N1CCN(c2cccc(C(F)(F)F)c2)CC1 (configuration not stated) | 14.6 µM (active)
CSc1ncc(Cl)c(C(=O)Nc2cc(C)ccc2C)n1 | inactive
Cc1ccc(C(=O)Oc2ccc(C(=S)N3CCOCC3)cc2)cc1 | inactive
CS(=O)(=O)c1ccc(-c2nnn(CC(=O)Nc3ccc4c(c3)OCCO4)n2)cc1 | inactive
CCOCCCNC(=O)c1cn(CC(C)C)c(=O)c2c1c1ccccc1n2C | inactive
Cc1ccc(C=O)cc1Cl | inactive
Cc1ccc2cc(CCNC(=O)c3c(-c4ccccc4Cl)noc3C)c(=O)[nH]c2c1 | 23.1 µM (active)
CC1C(=O)Nc2ccccc2N1C(=O)c1c(F)cccc1F (configuration not stated) | inactive
COc1cc(NS(=O)(=O)c2ccc(NC(=S)NC(=O)c3ccc(Br)cc3)cc2)ncn1 | inactive
COc1c(C=O)c(CCN(C)C(=O)c2ccc(F)cc2)cc2c1OCO2 | inactive
COc1cccc(NC(=O)CN(C)C(=O)CSC(=S)N2CCCC2)c1 | inactive
Cc1n[nH]c(=O)c2c(NC(=O)COC(=O)c3ncc(Cl)c(Cl)c3Cl)oc(C)c12 | inactive
COc1cccc(OCC(=O)NNC(=O)c2cnccn2)c1 | inactive
CCn1c(SCc2cc(=O)n3ccsc3n2)nc2ccccc21 | inactive
NS(=O)(=O)c1ccc(CCNC(=O)CN2C(=O)c3ccccc3S2(=O)=O)cc1 | inactive
COC(=O)c1ccccc1NC(=O)C1CC(=O)N(c2ccc(OC)cc2)C1 (configuration not stated) | inactive
Cc1ccc(NC(=O)c2cc(-c3ccccc3O)n[nH]2)cc1C | inactive
CC1CCN(C(=S)c2cccc(O)c2)CC1 | inactive
O=C(O)CC(SCC(=O)Nc1ccc(Br)cc1)C(=O)O (configuration not stated) | inactive
N/C(=N\OC(=O)c1ccc2c(c1)OCO2)c1ccc(Br)cc1 | inactive
COc1ccc(CC(=O)Nc2ccc(C(=O)NC(C)(C)C)cc2)cc1 | inactive
O=C(O)C1CCCN1C1=NS(=O)(=O)c2ccccc21 (configuration not stated) | inactive
CCc1cccc(NC(=S)N(CCN(C)C)C2CCN(C(C)C)CC2)c1 | inactive
